Source: the supplement of paper PMC8728848
This excerpt belongs to a sample that is enriched for the strongest signals.

Tests used:
Assay in all cases: glycan array binding signal (z-score within array); higher = stronger binding
Settings in all cases: glycan notation: IUPAC condensed, linker removed
[1] = biological target: Gal(b1-4)GlcNAc(b1-3)Gal(b1-4)GlcNAc(b1-3)Gal(b1-4)GlcNAc(b1-3)Gal(b1-4)GlcNAc(b1-3)Gal(b1-4)GlcNAc(b1-2)Man(a1-3)[Gal(b1-4)GlcNAc(b1-3)Gal(b1-4)GlcNAc(b1-3)Gal(b1-4)GlcNAc(b1-3)Gal(b1-4)GlcNAc(b1-3)Gal(b1-4)GlcNAc(b1-2)Man(a1-6)]Man(b1-4)GlcNAc(b1-4)[Fuc(a1-6)]GlcNAc
Procedure, shortened: (§1)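 Arrays were curated from the Consortium for Functional Glycomics database, 3228 in total, and kept only where the protein sequence was available. Binding is expressed as a within-array Z-score. This score was averaged across arrays of the same protein sequence at different concentrations or buffers and across linkers, and negative values can be read as non-binding.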

[2] = biological target: Gal(b1-4)GlcNAc(b1-3)Gal(b1-4)GlcNAc(b1-3)Gal(b1-4)GlcNAc(b1-3)Gal(b1-4)GlcNAc(b1-3)Gal(b1-4)GlcNAc(b1-2)[Gal(b1-4)GlcNAc(b1-3)Gal(b1-4)GlcNAc(b1-3)Gal(b1-4)GlcNAc(b1-3)Gal(b1-4)GlcNAc(b1-3)Gal(b1-4)GlcNAc(b1-6)]Man(a1-6)[Gal(b1-4)GlcNAc(b1-3)Gal(b1-4)GlcNAc(b1-3)Gal(b1-4)GlcNAc(b1-3)Gal(b1-4)GlcNAc(b1-3)Gal(b1-4)GlcNAc(b1-2)Man(a1-3)]Man(b1-4)GlcNAc(b1-4)[Fuc(a1-6)]GlcNAc
Procedure, shortened: as §1

[3] = biological target: Gal(b1-4)GlcNAc(b1-3)[Fuc(a1-3)GlcNAc(b1-6)]Gal(b1-4)Glc
Procedure, shortened: as §1

[4] = biological target: Gal(b1-4)GlcNAc(b1-6)[Gal(b1-4)GlcNAc(b1-3)]GalNAc
Procedure, shortened: as §1

[5] = biological target: Gal3S(b1-4)GlcNAc
Procedure, shortened: as §1

[6] = biological target: Gal3S(b1-4)[Fuc(a1-3)]GlcNAc6S
Procedure, shortened: as §1

[7] = biological target: Gal6P(b1-4)GlcNAc
Procedure, shortened: as §1

[8] = biological target: GalNAc(a1-3)GalNAc(a1-3)Gal(a1-4)Gal(b1-4)GlcNAc
Procedure, shortened: as §1

[9] = biological target: GalNAc(b1-4)GlcNAc
Procedure, shortened: as §1

[10] = biological target: Glc(a1-6)Glc(a1-6)Glc(a1-6)Glc
Procedure, shortened: as §1

[11] = biological target: GlcNAc(a1-4)Gal(b1-4)GalNAc
Procedure, shortened: as §1

[12] = biological target: GlcNAc(a1-4)Gal(b1-4)GlcNAc(b1-3)Gal(b1-4)GlcNAc(b1-3)Gal(b1-4)GlcNAc
Procedure, shortened: as §1

[13] = biological target: GlcNAc(b1-2)Man(a1-3)[GlcNAc(b1-4)][GlcNAc(b1-2)Man(a1-6)]Man(b1-4)GlcNAc(b1-4)[Fuc(a1-6)]GlcNAc
Procedure, shortened: as §1

[14] = biological target: GlcNAc(b1-3)Gal(b1-4)Glc
Procedure, shortened: as §1

[15] = biological target: GlcNAc(b1-3)Gal(b1-4)GlcNAc(b1-2)Man(a1-3)[GlcNAc(b1-3)Gal(b1-4)GlcNAc(b1-2)Man(a1-6)]Man(b1-4)GlcNAc(b1-4)[Fuc(a1-6)]GlcNAc
Procedure, shortened: as §1

[16] = biological target: GlcNAc(b1-6)Gal(b1-4)GlcNAc
Procedure, shortened: as §1

[17] = biological target: GlcNAc(b1-6)GalNAc
Procedure, shortened: as §1

[18] = biological target: Man(b1-4)GlcNAc
Procedure, shortened: as §1

[19] = biological target: Neu5Ac(a2-3)Gal(b1-3)GalNAc(b1-4)[Neu5Ac(a2-8)Neu5Ac(a2-3)]Gal(b1-4)Glc
Procedure, shortened: as §1

[20] = biological target: Neu5Ac(a2-3)Gal(b1-3)GlcNAc(b1-3)Gal(b1-3)GlcNAc
Procedure, shortened: as §1

[21] = biological target: Neu5Ac(a2-3)Gal(b1-3)GlcNAc(b1-3)GalNAc
Procedure, shortened: as §1

[22] = biological target: Neu5Ac(a2-3)Gal(b1-3)GlcNAc6S
Procedure, shortened: as §1

[23] = biological target: Neu5Ac(a2-3)Gal(b1-4)GlcNAc6S
Procedure, shortened: as §1

[24] = biological target: Neu5Ac(a2-3)Gal(b1-4)[Fuc(a1-3)]GlcNAc(b1-6)[Neu5Ac(a2-3)Gal(b1-3)]GalNAc
Procedure, shortened: as §1

[25] = biological target: Neu5Ac(a2-3)[GalNAc(b1-4)]Gal(b1-4)Glc
Procedure, shortened: as §1

[26] = biological target: Neu5Ac(a2-6)Gal(b1-4)GlcNAc(b1-3)Gal(b1-4)GlcNAc(b1-3)Gal(b1-4)GlcNAc
Procedure, shortened: as §1

[27] = biological target: Neu5Ac(a2-6)Gal(b1-4)GlcNAc(b1-3)GalNAc
Procedure, shortened: as §1

[28] = biological target: Neu5Ac(a2-6)GlcNAc(b1-4)GlcNAc(b1-4)GlcNAc
Procedure, shortened: as §1

[29] = biological target: Neu5Ac(a2-8)Neu5Ac(a2-3)[Gal(b1-3)GalNAc(b1-4)]Gal(b1-4)Glc
Procedure, shortened: as §1

[30] = biological target: Neu5Ac(b2-6)Gal(b1-4)GlcNAc
Procedure, shortened: as §1

B1: Threefoil (Haloarcula marismortui) (protein)
chain: GSSHHHHHHHHHHSSGLVPRGSHMGDGYYKLVARHSGKALDVENASTSDGANVIQYSYSGGDNQQWRLVDLGDGYYKLVARHSGKALDVENASTSDGANVIQYSYSGGDNQQWRLVDLGDGYYKLVARHSGKALDVENASTSDGANVIQYSYSGGDNQQWRLVDL
Q: Which “glycan array binding signal (z-score)” value [1] does the source give for B1 here?
A: The value was 2.83.

Q: What about the “glycan array binding signal (z-score)” value [2] of the same binder?
A: Its value is 3.49.

Q: And the “glycan array binding signal (z-score)” value [3]?
A: Its value is 3.85.

Q: What about the “glycan array binding signal (z-score)” value [4] of the same binder?
A: The value was 0.738.

Q: What about the “glycan array binding signal (z-score)” value [5] of the same binder?
A: The value was -0.158.

Q: And the “glycan array binding signal (z-score)” value [6]?
A: The value was -0.038.

Q: And the “glycan array binding signal (z-score)” value [7]?
A: Its value is -0.211.

Q: And the “glycan array binding signal (z-score)” value [8]?
A: Its value is -0.227.

Q: What about the “glycan array binding signal (z-score)” value [9] of the same binder?
A: The value was -0.003.

Q: What about the “glycan array binding signal (z-score)” value [10] of the same binder?
A: Its value is -0.157.

Q: What about the “glycan array binding signal (z-score)” value [11] of the same binder?
A: The value was -0.271.

Q: What about the “glycan array binding signal (z-score)” value [12] of the same binder?
A: Its value is -0.208.

Q: What about the “glycan array binding signal (z-score)” value [13] of the same binder?
A: The value was -0.223.

Q: What about the “glycan array binding signal (z-score)” value [14] of the same binder?
A: Its value is -0.299.

Q: And the “glycan array binding signal (z-score)” value [15]?
A: The value was -0.052.

Q: And the “glycan array binding signal (z-score)” value [16]?
A: Its value is 0.035.

Q: And the “glycan array binding signal (z-score)” value [17]?
A: The value was -0.181.

Q: And the “glycan array binding signal (z-score)” value [18]?
A: The value was 0.763.

Q: What about the “glycan array binding signal (z-score)” value [19] of the same binder?
A: Its value is -0.245.

Q: What about the “glycan array binding signal (z-score)” value [20] of the same binder?
A: Its value is -0.139.

Q: And the “glycan array binding signal (z-score)” value [21]?
A: Its value is -0.266.

Q: What about the “glycan array binding signal (z-score)” value [22] of the same binder?
A: The value was -0.17.

Q: And the “glycan array binding signal (z-score)” value [23]?
A: Its value is -0.364.

Q: And the “glycan array binding signal (z-score)” value [24]?
A: The value was 0.108.

Q: What about the “glycan array binding signal (z-score)” value [25] of the same binder?
A: Its value is -0.269.

Q: And the “glycan array binding signal (z-score)” value [26]?
A: The value was -0.154.

Q: And the “glycan array binding signal (z-score)” value [27]?
A: Its value is -0.163.

Q: And the “glycan array binding signal (z-score)” value [28]?
A: Its value is -0.141.

Q: What about the “glycan array binding signal (z-score)” value [29] of the same binder?
A: Its value is -0.146.

Q: And the “glycan array binding signal (z-score)” value [30]?
A: Its value is -0.309.
